The values that follow come from ChEMBL document CHEMBL4888484, “Replenishing the malaria drug discovery pipeline: Screening and hit evaluation of the MMV Hit Generation Library 1 (HGL1) against asexual blood stage Plasmodium falciparum ,using a nano luciferase reporter read-out” (2022).

Among all 4,800 compounds or so, about 410 (8.5%) showed an effect of 50% or more. Shown is part of a subset that was picked to be rich in strong results.

The assay deals with Plasmodium falciparum. Description: Confirmatory screen in NF54 pLDH assay, in single point, at 2uM, 72h. It is filed as functional, Erythrocyte. The settings on record: timepoint 72 hour.
`c1ccc(Oc2ccnc(NCC34COCCN3CCOC4)n2)cc1`: the “% Inhibition” value is reported as -13%.
Then `O=S1(=O)CCC(NCCC2CCCO2)c2cc(F)c(F)cc21` (configuration not stated), with -1%; and `COc1ccc(-c2cc(-c3ccccc3)nc(N3CCC(C)CC3)n2)cc1`, with 43%; and `Cc1cc(OC[C@@H](O)CNC(C)(C)CC(C)(C)C)cc(C)c1Cl`, with 57%.
Under `CCCNC(=O)Cn1nc2cc(-c3ccc(OC)cc3)nc(C)n2c1=O` stands -8%; under `COc1ccc(CCNCC(=O)Nc2c3c(nc4ccccc24)N(C)CC3)cc1OC`, 6%.
Under `COc1cc(=O)c(C(=O)NCCN2CCCCC2)nn1-c1ccc(F)cc1` stands 0%; under `NS(=O)(=O)c1ccc(-c2noc(C3(c4cccc(F)c4)CCC3)n2)cc1`, -9%.
For the molecule `COc1ccc(-n2nc(C(=O)N3CCOCC3)c(=O)cc2OC)cc1`, the “% Inhibition” value is recorded as 3%.
Consider `Cc1ccc(-c2ccc(=O)n(CCC(=O)N3CCN(C4CCCCC4)CC3)n2)cc1`, for which the “% Inhibition” value is reported as 0%.
Under `CCC(=O)Nc1ccc(Oc2c(C)c(C(=O)O)nn2-c2ccccc2CC)c(S(=O)(=O)NCC(C)C)c1` stands 9%; under `CCn1ncc(NC(=O)c2cc(-c3ccccc3)on2)c1C`, -19%.
Under `c1ccc(-c2c[nH]c([C@H]3CCCN(c4ncnc5[nH]ncc45)C3)n2)cc1` stands -7%; under `Cc1ccc2c(c1)CCCN2S(=O)(=O)c1ccc2ccccc2c1`, -7%; under `Cc1ccn(-c2ccc(C(=O)NC3CCCC3)cn2)n1`, -9%.
Then `Clc1cccc(-c2c[nH]c([C@@H]3COCCN3C3CCOCC3)n2)c1`, with -16%; and `Cc1ccc(C(=O)NCCn2cnc3ccccc3c2=O)cn1`, with -7%.
Regarding `C[N+]12CCCCC1C(OC(=O)C1(c3ccccc3)CCCC1)CCC2` (configuration not stated), the “% Inhibition” value worked out at 60%.
Then `O=C(NCCc1cccs1)c1cnn2c(-c3ccc4c(c3)OCO4)ccnc12`, with -8%; and `CN(C(=O)C1CC=CC1)c1ccc(NC(=O)C2CC=CC2)cc1Cl`, with -13%; and `COc1ccc(CN2CC[C@@H]3C(=O)NCCCCCCN(Cc4ccncc4)[C@@H]3C2)cc1Cn1ccnc1`, with 37%.
For the molecule `O=S(=O)(c1cccc(Cl)c1)N1CCc2nc(N3CCCCC3)nc(Oc3ccccc3)c2C1`, the “% Inhibition” value is on record as 78%.
Then `Cc1ccc(C(=O)C[n+]2cc(-c3ccc(Br)cc3)n(C)c2N)cc1`, with -16%; and `COc1ccc(NC(=O)CN2N=C(C(=O)Nc3ccc(F)cc3)CCC2=O)cc1`, with -1%.
As to `COc1ccc(-c2nccn3cc(C(=O)NCCN(C)C4CCCCC4)nc23)cc1`, the “% Inhibition” value was 5%.
Under `Cc1ccnc(CNC(=O)N[C@H]2CCc3ccc(F)cc32)c1` stands -12%; under `O=C(NCCN1CCCC1)c1cc2n(n1)CCN(Cc1cccc(F)c1)C2=O`, -27%.
Under `COc1ccc2cc3n(c2c1)C[C@](C(=O)NC1CCCCCC1)(c1ccccc1)N(Cc1ccccc1F)C3=O` stands -26%.
Take `COc1ccc(-c2cc3n(n2)C[C@@](C)(C(=O)NCc2ccccc2)N(Cc2ccc4c(c2)OCO4)C3=O)cc1`: the “% Inhibition” value turned out to be 39%.
Then `O=c1[nH]c(=O)n(S(=O)(=O)c2ccccc2)cc1F`, with 87%; and `C=C1C(C)C2C(Cc3c[nH]c4ccccc34)NC(=O)C23C(=O)CC(O)C(O)CC(C)C/C=C/C3C1O` (configuration not stated), with 65%.
Then `CO[C@H]1CCOC2(CCN(C(=O)c3ccccc3F)CC2)C1`, with 9%; and `O=C(NCc1cccc(Cl)c1)[C@H]1CCCN(c2nc3cccnc3n(Cc3ccccc3)c2=O)C1`, with -7%; and `Cc1cccc(C(=O)Nc2ccc(N3CCCCCC3)cc2C(=O)O)c1`, with -10%.
For `Cc1csc(NC(=O)NCCc2cc(F)cc3c2OCOC3)n1`, the “% Inhibition” value is -14%.
Then `O=C(NCCC1=CCOCC1)c1cnc2ccccn12`, with -2%; and `N[C@H]1C[C@@H](c2cc(N3CCN(C4CCCCC4)CC3)nc(N3CCCC3)n2)C1`, with 50%; and `Oc1nc(-c2cccc(C(F)(F)F)c2)sc1-c1ccccc1`, with 2%.
Then `Cc1ccc(N2C(=O)CN(CC(C)C)[C@H]3CS(=O)(=O)C[C@H]32)cc1`, with 14%; and `Cc1ccc(C(=O)Nc2cc3c4c(c2)C2CCCC2CN4CC2CCCC32)cc1` (configuration not stated), with 54%.
As for `CCCc1cc(-c2nc(-c3ccc(-n4nc(C)cc4N)cc3)no2)n(C)n1`, the “% Inhibition” value is 88%.
Then `Cc1ccc(CCNC(=O)c2ccc(-c3nc(CS(=O)(=O)c4ccc(C)cc4)c(C)o3)cc2)cc1`, with -23%; and `COc1ccc(-c2cc3nn(CC(=O)NCCC(C)C)c(=O)n3c(C)n2)cc1`, with 1%; and `O=C(c1nnn(-c2ccccc2Cl)c1-c1cccnc1)N1CCC(Cc2ccccc2)CC1`, with -8%.
Then `O=C(Cn1c(=O)n(Cc2ccco2)c(=O)c2ccccc21)NC1CCCCC1`, with 10%; and `CCn1ncc2ccc(N[C@@H](C)C3(O)CCOCC3)cc21`, with 12%.
As for `Cc1cc(F)c(C(=O)Nc2nc(-c3cnn(C)c3)cs2)cc1F`, the “% Inhibition” value turned out to be -4%.
Then `CC(=O)c1cccc(NC(=O)c2nonc2C)c1`, with -11%; and `O=C(Cn1cnc2nc(N3CCCCC3)sc2c1=O)Nc1cc(Cl)cc(Cl)c1`, with 1%.
Regarding `CCc1nc(C(=O)N2C[C@@H]3CCCN(C(=O)c4coc(CC)n4)[C@@H]3C2)co1`, the “% Inhibition” value turned out to be 0%.
Regarding `CS(=O)(=O)N1CCC(C(=O)Nc2c(C(N)=O)sc3nc(C(F)F)cc(C4CC4)c23)CC1`, the “% Inhibition” value was 5%.
Under `O=C1NS(=O)(=O)c2cc(N3CCN(Cc4ccccc4)CC3)ccc21` stands 8%; under `Cc1nonc1NC(=O)CCCC1CCCC1`, 8%.
Then `CCCN1C(=O)c2ccccc2N2C(=O)CC[C@@]12C(=O)Nc1ccccc1`, with 97%; and `C[C@@]12CO[C@@H](COc3ccccc3)O[C@@H]1CC[C@]1(C)C2CC[C@@H](O)[C@H]1CC(=O)N1CCC[C@H]1CO` (some centres not stated), with 6%; and `O=C1CCC(C(=O)N2CCC[C@H]2c2ccncc2)=NN1c1ccccc1`, with -11%.
Under `NC1(c2noc([C@@H]3CCCO3)n2)CCCCCC1` stands 13%.
As to `CC1(C)COC(=O)[C@H]1OCN1CCCC1=O`, the “% Inhibition” value amounted to -7%.
Under `CCN1C(=O)Cc2cc(NS(=O)(=O)Cc3ccccc3)ccc21` stands 12%.
As to `O=C(NCCCN1CCOCC1)c1ccc(-c2cnc(NC3CCCCC3)nc2)cc1`, the “% Inhibition” value worked out at -15%.
Under `COc1ccc(CNC(=O)c2sc(Nc3ccc(C)cc3C)nc2C)c(OC)c1` stands -2%; under `Nc1ccnc(OCc2ccccc2)n1`, -16%.
Then `CC(C)[C@H](NC(=O)c1ccc(Cl)cc1Cl)C(=O)O`, with -5%.
Then `CCC(CC)N1CC(C(=O)NC2COc3ccc(C)cc32)CC1=O` (configuration not stated), with -21%.
Take `O=C(Cc1c[nH]c2ccccc12)NC1(C(=O)NC2CCCC2)CCCCC1`: the “% Inhibition” value was 8%.
Under `Cc1ccc(F)cc1NC(=O)N1CCC12CCC2` stands 11%.
Then `COc1cc(OC)nc(-n2nc(C)cc2C(=O)Nc2ccc(Cl)cc2)n1`, with 18%; and `O=C(c1cccc(COc2ccc(Br)cc2)c1)N1CCN(Cc2ccccc2)CC1`, with -14%; and `Cn1nc(C(=O)NC2CCCCC2)cc1C(=O)NC1CCCCC1`, with 12%.
Take `Cc1nc(CC(=O)Nc2cc(C3CC3)nn2-c2ccccc2)cs1`: the “% Inhibition” value was determined as 8%.
Then `CCc1cc(C(=O)N2CCCCC2)c2c(C)nn(-c3ccc(OC)cc3)c2n1`, with 10%; and `COc1cc2c(cc1CNc1nc(N)nc3c1CCNCC3)CCC2`, with 11%; and `CC(C)c1nc(C(=O)Nc2ccccc2CN2CCNC2=O)cs1`, with 5%.
As for `Cc1cnc(CC[C@H]2CCCN2C(=O)CCCc2ccccc2)n1C`, the “% Inhibition” value is reported as 10%.
In the case of `Cc1c(S(=O)(=O)NCCn2nc(C(F)(F)F)cc2C)cnn1C`, the “% Inhibition” value was 8%.
With `O=C(NCC(N1CCOCC1)C(F)(F)F)C1CC12CCOC2` (configuration not stated), the “% Inhibition” value is 14%.
Then `COc1ccc(-c2nnc(COc3ccc(-c4ccccc4)cc3)s2)cc1`, with -10%; and `C[C@H]1CCN(c2nc(-c3ccccn3)nc3c2CCC3)C1`, with 93%.
Then `Cn1cc(-c2ccc(F)cc2)c2nc[nH]c(=O)c21`, with 10%; and `COc1cccc(-c2cc(C(=O)Nc3ccc(F)c(Cl)c3)c3c(C)nn(C)c3n2)c1`, with 4%.
Then `Cc1cc(C)cc(-n2c(=O)c3sccc3n(CC(=O)NCc3ccccc3Cl)c2=O)c1`, with -17%.
With `CC1=NN(c2ncc(C(F)(F)F)cc2Cl)C(=O)c2ccccc2O1`, the “% Inhibition” value was 6%.
Then `CC[C@H](C)NC(=O)c1cn(-c2cccc(C)n2)cn1`, with 13%; and `O=C(c1csc(C(=O)N2CCCC2)n1)N1CCN(Cc2ccccc2)CC1`, with -4%.
Then `O=C(NCC1CCOCC1)c1ccc2n[nH]c(=O)n2c1`, with 6%; and `Cc1cc(-c2cc(O)cc(CC[C@H]3CCCCN3)c2)ccn1`, with 91%.
Under `Cc1cnc(NC(=O)c2ccc3ncoc3c2)c(Br)c1` stands 15%; under `COC(=O)c1ccccc1NC(=O)NCCn1nnc2cc(S(=O)(=O)N(C)C)ccc21`, 32%.
Consider `Cc1cc(CCC(=O)Nc2nnn[nH]2)ccc1Br`, for which the “% Inhibition” value came to 10%.
Then `O=C(Nc1cccc(Cl)c1)c1ccc(-c2cnc(N3CCCC3)nc2)cc1`, with -19%.
Then `CCN1c2cc(C)ccc2-n2cccc2C12CCNCC2`, with -7%; and `O=C(Cn1cnc2cc3c(cc21)OCCCO3)Nc1ccc(F)cc1`, with 13%.
Under `COC1CCCC1NC(=O)Nc1ncc(Br)cc1C` (configuration not stated) stands 79%.
Take `COc1ccc(C(=O)n2nc(Nc3ccccc3Cl)cc2Nc2ccccc2Cl)cc1`: the “% Inhibition” value is 12%.
Under `COc1ccc(OCc2nc3cc4c(cc3cc2C(=O)O)OCO4)cc1` stands 5%.
Under `O=C(c1ccccc1)C1C(c2ccccc2)N1C(=O)c1ccc(Cl)cc1Cl` (configuration not stated) stands 6%; under `CC1CCN(C[C@H](O)C(F)(F)F)CC1`, 5%.
Under `Cc1ccccc1N1CCN(C(=O)c2ccc3ncccc3c2)CC1` stands 9%; under `CC(C)(C)NC(=O)CNc1nnc(C2CC2)s1`, 12%.
For the molecule `CCn1nccc1C(=O)N1CC[C@H](CC(=O)NCc2ccncc2)C1`, the “% Inhibition” value worked out at 6%.
Then `COc1ccc(S(=O)(=O)N(c2onc(C)c2Cl)S(=O)(=O)c2ccc(OC)c(OC)c2)cc1OC`, with 4%; and `O=C(Nc1ccc2c(c1)c1cc(Br)ccc1n2Cc1ccccc1)c1ccccc1`, with 6%.

In general, % Inhibition refers to the change of the read-out against control, counted positive when it falls.
